Reference: PubChem BioAssay AID1159580 (chemical genetic matrix, 2015)
Where “and” joins values, the source holds several entries; their conditions need not be identical. Identical values can stand only once. The whole screen tested about 5,500 compounds, of which about 2,000 (36%) were called active. Another 18% or so got no clear call; they are omitted. No stated cut-off is given here; in the data, active means normalized growth mostly below about 0.91 (no sharp cut-off); inconclusive means no clear call, values can overlap the other calls; inactive means mostly above about 0.92. The list shows a part of the results.

Assay: chemical genetic growth profiling, strain panel (AID 1159580);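 further: tested at 20 µM; growth read once vehicle control cultures reached saturation at 30 °C; 1 = growth at the plate median or of vehicle wells; lower values mean less growth of the strain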
Conditions: S. cerevisiae deletion strains, growth OD

Measured: normalized growth

COc1c2ccoc2nc2c(OC)c(OCC(O)C(C)(C)O)ccc12 (configuration not stated)
inactive: locus YAL013W, strain DEP1, hits give low values 0.992 | locus YAL021C, strain ccr4, hits give low values 1.04 | locus YAL026C, strain drs2, hits give low values 1.02 | locus YAL030W, strain snc1, hits give low values 1.01 | locus YBL061C, strain skt5, hits give low values 1.02 | locus YBR009C, strain hhf1, hits give low values 1.02 | locus YBR021W, strain FUR4, hits give low values 0.992 | locus YBR023C, strain chs3, hits give low values 1.02 | locus YBR171W, strain sec66, hits give low values 1.02 | locus YBR229C, strain ROT2, hits give low values 1 | locus YBR231C, strain swc5, hits give low values 1.01 | locus YBR279W, strain paf1, hits give low values 1.01 | locus YCL011C, strain gbp2, hits give low values 1.03 | locus YCL016C, strain dcc1, hits give low values 1.02 | locus YCL029C, strain bik1, hits give low values 0.974 | locus YCL061C, strain MRC1, hits give low values 1.03 | locus YCL069W, strain vba3, hits give low values 1.01 | locus YCR088W, strain abp1, hits give low values 1.02 | locus YDL005C, strain med2, hits give low values 1.01 | locus YDL035C, strain GPR1, hits give low values 0.992 | locus YDL040C, strain nat1, hits give low values 1.01 | locus YDL074C, strain BRE1, hits give low values 1.02 | locus YDL101C, strain DUN1, hits give low values 1 | locus YDL134C, strain PPH21, hits give low values 0.991 | locus YDL185W, strain tfp1, hits give low values 0.974 | locus YDL192W, strain arf1, hits give low values 0.984 | locus YDR001C, strain nth1, hits give low values 1.01 | locus YDR069C, strain doa4, hits give low values 1.03 | locus YDR101C, strain arx1, hits give low values 1 | locus YDR137W, strain rgp1, hits give low values 1.02 | locus YDR150W, strain NUM1, hits give low values 0.99 | locus YDR159W, strain sac3, hits give low values 1.01 | locus YDR162C, strain NBP2, hits give low values 1.02 | locus YDR195W, strain ref2 0.976 | locus YDR297W, strain sur2, hits give low values 1.02 | locus YDR318W, strain mcm21, hits give low values 0.981 | locus YDR334W, strain swr1, hits give low values 1.02 | locus YDR335W, strain msn5, hits give low values 1.02 | locus YDR388W, hits give low values 0.997 | locus YDR392W, strain spt3, hits give low values 0.982 | locus YDR502C, strain sam2, hits give low values 1.01 | locus YEL003W, strain gim4, hits give low values 1.01 | locus YEL037C, strain rad23, hits give low values 1.01 | locus YEL061C, strain CIN8 (second series), hits give low values 1.01 | locus YEL061C, strain CIN8, hits give low values 1 | locus YER015W, strain faa2, hits give low values 1.02 | locus YER016W, strain bim1, hits give low values 1.01 | locus YER110C, hits give low values 0.983 | locus YER111C, strain swi4, hits give low values 1.02 | locus YER155C, strain BEM2 (second series), hits give low values 1.04 | locus YER155C, strain BEM2, hits give low values 0.996 | locus YER167W, strain BCK2, hits give low values 0.972 | locus YFR010W, strain ubp6, hits give low values 1.02 | locus YGL078C, strain dbp3, hits give low values 0.983 | locus YGL086W, strain mad1, hits give low values 0.976 | locus YGL167C, strain pmr1, hits give low values 1.01 | locus YGL173C, strain kem1, hits give low values 1.02 | locus YGL227W, strain vid30, hits give low values 1.02 | locus YGL240W, strain doc1, hits give low values 1.04 | locus YGL248W, strain PDE1, hits give low values 0.991 | locus YGL253W, strain hxk2, hits give low values 1.02 | locus YGR078C, strain PAC10, hits give low values 1.02 | locus YGR135W, strain pre9, hits give low values 0.995 | locus YGR229C, strain SMI1, hits give low values 1.02 | locus YGR252W, strain gcn5, hits give low values 0.984 | locus YHR013C, strain ard1, hits give low values 1.03 | locus YHR027C, strain rpn1, hits give low values 1.01 | locus YHR030C, strain SLT2, hits give low values 0.99 and 1.02 | locus YHR079C, strain IRE1 (second series), hits give low values 1 | locus YHR079C, strain IRE1, hits give low values 1.03 | locus YHR094C, strain hxt1, hits give low values 0.971 | locus YHR129C, strain ARP1, hits give low values 1 | locus YHR142W, strain chs7, hits give low values 1.03 | locus YHR200W, strain rpn10, hits give low values 0.974 | locus YIL066C, strain RNR3, hits give low values 0.998 | locus YIL073C, strain SPO22, hits give low values 0.9 | locus YIL125W, strain kgd1, hits give low values 0.999 | locus YIR030C, strain dcg1, hits give low values 0.983 | locus YJL092W, strain hpr5, hits give low values 1.01 | locus YJL095W, strain BCK1 (second series), hits give low values 1.01 | locus YJL095W, strain BCK1, hits give low values 1.05 and 1 | locus YJL115W, strain asf1, hits give low values 1.02 | locus YJL129C, strain trk1, hits give low values 1.04 | locus YJL134W, strain LCB3, hits give low values 0.989 | locus YJL154C, strain vps35, hits give low values 1.02 | locus YJL164C, strain tpk1, hits give low values 1.02 | locus YJL166W, strain qcr8, hits give low values 1.02 | locus YJL168C, strain set2, hits give low values 0.995 | locus YJL187C, strain SWE1 (second series), hits give low values 1.01 | locus YJL187C, strain SWE1, hits give low values 1.01 | locus YJR043C, strain POL32, hits give low values 0.987 | locus YJR066W, strain TOR1, hits give low values 0.964
